# G9a inh: G9a (human) methyltransferase inhibition | Q96KQ7 | G9a H3K9 monomethylation, AlphaScreen, 2 h | Potency, µM (highest dose often 102 µM), for inactives: at the top dose activity, negative = inhibition, usual class: inhibitors | 350,000 tested, 8.8% active | AID 504332; note: potency is the fitted concentration of half-maximal effect; % is set by controls: 0 for no effect and ±100 for the full control effect; nearly all actives have a fitted effect of over 75% in size
# Target sequence (Q96KQ7 913-1193 limits assumed): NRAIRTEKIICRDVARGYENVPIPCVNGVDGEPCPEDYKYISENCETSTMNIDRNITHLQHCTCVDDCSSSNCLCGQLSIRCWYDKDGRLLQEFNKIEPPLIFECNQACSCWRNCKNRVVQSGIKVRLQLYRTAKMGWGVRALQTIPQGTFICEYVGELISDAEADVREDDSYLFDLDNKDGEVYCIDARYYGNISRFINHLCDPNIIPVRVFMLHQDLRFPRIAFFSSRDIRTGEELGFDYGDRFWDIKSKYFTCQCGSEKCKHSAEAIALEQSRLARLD
#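 Step 1: enzyme (final 20 nM) with compound, 15 min RT. Step 2: substrate peptide 500 nM and SAM 20 uM, 2 h RT. Step 3: anti-H3K9me1 antibody and AlphaScreen beads, 10 min, then plate read.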
# CtBP-E1A inh: blocks the CtBP interaction with E1A | AID 651724 | activity change, % (concentration not given with the values) | 340,000 tested, 0.49% active | AlphaScreen GST-E1A/His-CtBP binding, 1536-well; stronger effect = lower value; in the data active = activity change below about -65%; inconclusive = mostly about -30% to -63%; note: % is set by controls: 0 for no effect and ±100 for the full control effect
#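 Homogeneous bead-based format: GST-tagged E1A captured on glutathione donor beads, His-tagged CtBP on nickel acceptor beads; compounds precede bead addition by 2 h at 37 °C.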
# BAZ2B block: inhibitors of human BAZ2B bromodomain | AID 504333 | 360,000 tested, 4.4% active | Q9UIF8 | AlphaScreen BAZ2B-H3K14Ac peptide displacement | Potency, µM (titrated, usually from 114 µM), inactives show top-dose activity change, negative = inhibition, actives largely listed as inhibitors; note: potency is the fitted concentration of half-maximal effect; % is set by controls: 0 for no effect and ±100 for the full control effect; nearly all actives have a fitted effect of over 60% in size
#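 AlphaScreen displacement of biotin-H3(5-23)K14Ac peptide (50 nM final) from BAZ2B (50 nM final) in PBS pH 7.4, 0.01% Tween-20; complex preformed 30 min RT, then compounds (top 110 uM) 30 min RT, beads 20 min dark.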
# HP1b chromo inh: blocks HP1-beta chromodomain binding to methylated histone tails | P83916 | AlphaScreen HP1-beta / biotin-H3K9me3 peptide binding | Potency, µM (titrated, usually from 114 µM), inactives show at the top dose activity change, negative = inhibition, actives largely listed as inhibitors | 390,000 tested, 0.56% active; note: potency is the fitted concentration of half-maximal effect; nearly all actives have a fitted effect of over 70% in size
# Target sequence (P83916 whole entry, looked up): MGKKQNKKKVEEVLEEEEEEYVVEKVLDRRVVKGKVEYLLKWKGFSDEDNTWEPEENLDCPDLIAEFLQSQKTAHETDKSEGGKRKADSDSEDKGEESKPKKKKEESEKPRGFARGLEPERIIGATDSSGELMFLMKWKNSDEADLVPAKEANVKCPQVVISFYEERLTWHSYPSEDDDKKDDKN
#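 HP1-beta protein (50 nM final) preincubated 30 min at room temperature with biotinylated H3(1-18)K9me3 peptide (50 nM) in PBS pH 7.4, 0.01% Tween-20, then compound added for 30 min. AlphaScreen streptavidin donor/nickel chelate acceptor beads (10 ug/mL final), 30 min dark, luminescence read.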
# JMJD2A Tudor inh: inhibitors of human JMJD2A Tudor domain; O75164; AlphaScreen JMJD2A-Tudor / H3K4me3 peptide binding; Potency, µM (highest dose often 114 µM), without a hit: at the top dose activity change, negative = inhibition, actives largely listed as inhibitors; 390,000 tested, 4.4% active; AID 504339; note: potency is the fitted concentration of half-maximal effect; % is set by controls: 0 for no effect and ±100 for the full control effect; nearly all actives have a fitted effect of over 50% in size
# Six1-Eya2 inh: inhibitors of human Six1/Eya2 interaction. AlphaScreen GST-Six1/His-Eya2 binding, biochemical; stronger effect = lower value. activity change, % (concentration not given with the values). Q15475+O00167. 360,000 tested, 0.56% active; in the data active = activity change below about -65%; inconclusive = mostly about -30% to -63%; note: % is set by controls: 0 for no effect and ±100 for the full control effect
#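 AlphaScreen with GST-Six1 and His-Eya2 (5X mix: 250 nM and 500 nM), glutathione donor and nickel acceptor beads; buffer 50 mM Tris pH 8.0, 300 mM NaCl, 1 mM TCEP; 1 h at 37 C in the dark.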
# Active calls of the source: *; ? = inconclusive; . = not tested or not shown; ! = not active in a repeat; [ ] = dose if it differs, or a comment. Compounds with a hit are over-represented: about 10% of the library has one in this group of screens. Unless noted, calls come from the whole dose curve; as a rule, active = well fitted inhibition curve with a large enough effect; inconclusive = small, poorly fitted or top-dose-only effect; inactive = no such curve, though single readings can be large or run the other way.
SMILES,G9a inh,CtBP-E1A inh,BAZ2B block,HP1b chromo inh,JMJD2A Tudor inh,Six1-Eya2 inh
O=C(NCc1n[nH]c(=S)n1-c1ccccc1)c1ccc(S(=O)(=O)N2CCOCC2)cc1,?,-2,-4%,10%,7.1µM*,3
Cc1csc2nc(COc3ccccc3NC(=O)c3ccc(C(C)(C)C)cc3)cc(=O)n12,-1%[59 µM],.,1%,30%,-24%,.
O=C(COC(=O)Cc1ccc(S(=O)(=O)N2CCOCC2)s1)Nc1ccc(OC(F)F)cc1,.,3,.,20%,?,0
COc1ccc(C2Nc3ccccc3C(=O)N2c2ccccc2)cc1COc1ccc(NC(C)=O)cc1 (stereo not drawn),.,.,.,2%[57 µM],-15%[57.1 µM],.
O=C(COC(=O)/C=C/c1ccco1)NCc1ccccc1Cl,45µM*,2,15%,24%,-13%,-2
O=C(Nc1ccccc1N1CCCCC1)c1ccc(-c2cccc(Cl)c2)o1,-1%[59 µM],6,-21%,14%,2%,8
Nn1c(SCC(=O)NCCCc2ccccc2)nnc1-c1cccnc1,50µM*,3,-2%,45%,5%,-2
CC1(C)Cc2ccccc2C(CSc2ccccc2C(=O)O)=N1,.,-13,50µM*,-39%,56µM*,-28
O=[N+]([O-])c1cc(Br)c(O)c(C=Nc2ccc(N3CCOCC3)cc2)c1,35µM*,-7,35µM*,7%,-24%,-6
Cc1ccc(-n2cc(C(=O)Oc3ccc(F)cc3)c3ccccc3c2=O)cc1,-5%[59 µM],.,2%,20%[57 µM],-18%,.
O=C(O)CNS(=O)(=O)c1ccc2[nH]c(=O)c(=O)[nH]c2c1,56µM*,5,-5%,19%,-15%,5
COc1ccc(-c2nnc3sc(C(C)N4C(=O)c5ccccc5C4=O)nn23)cc1 (stereo not drawn),?,-8,-6%,0%,18µM*,-5
O=C(c1cccnc1)C1Cc2ccccc2C1=O (stereo not drawn),40µM*,.,?,24%,-15%,0
COc1cc(O)c(C(CCN2CCCC(C)C2)c2cc(OC)c(OC)c(OC)c2)c(OC)c1 (stereo not drawn),11%[12.7 µM],22,1%,6%,-22%,4
Cc1c(C(=O)NCc2cccc(Cl)c2)sc2nc3n(c(=O)c12)CCCC3,16µM*,.,18µM*,61%,79µM*,.
COc1cccc(CNCCc2c[nH]c3ccccc23)c1OCc1ccc(F)cc1,10%[2.33 µM],-22,-31%,-30%,?,-21
N#Cc1c(SCC(=O)Nc2nc3ccccc3s2)sc2c(O)cc(=O)[nH]c12,?,-23,45µM*,?,8.9µM*,-20
Cc1ccc(C(=O)c2cc(C)sc2NC(=O)CN2CCN(C(=O)c3ccco3)CC2)cc1,32µM*,-16,?,?,?,-25
COc1ccc(C(=O)Nc2nc3ccccc3s2)cc1OC,.,-1,3%,34%,-15%,2
COCCn1nnnc1C(CC(C)C)N1CCN(C(=O)c2ccco2)CC1 (stereo not drawn),40µM*,0,79µM*,-13%,15%[11.4 µM],21
CCCCC(=O)Nc1cccc(NC(=O)c2cccc([N+](=O)[O-])c2)c1,-34%,.,-25%,43%,-12%,-1
CCOC(=O)c1c(C)[nH]c(C)c1S(=O)(=O)NCC(=O)NCc1ccc(C)cc1,4%[59 µM],.,-2%,27%,-18%,.
S=C(NCc1ccco1)Nc1ccccc1,8%,5,-18%,11%,-12%,-1
O=C(c1ccc(Cn2c(=S)[nH]c3ccc(N4CCOCC4)cc3c2=O)cc1)N1CCN(c2ccc(F)cc2)CC1,-36%,-21,8%,12%,-15%,-25
COc1cccc(N2C(=O)c3ccccc3C2=O)c1,.,.,.,.,4%,.
SMILES,G9a inh,CtBP-E1A inh,BAZ2B block,HP1b chromo inh,JMJD2A Tudor inh,Six1-Eya2 inh
Cc1ccc(NC(=O)c2cccc(C(F)(F)F)c2)cc1NC(=O)c1[nH]cnc1C(N)=O,3%[0.501 µM],.,56µM*,31%,?,-9
Cc1ccc(Nc2c(-c3ccccn3)nc3cccc(C)n23)cc1,20%[59 µM],-98*,16µM*,?,-35%[11.4 µM],-88*
Cc1ccn(CCC(=O)N2CCCC(CCC(=O)NCc3ccc(F)c(F)c3)C2)n1 (stereo not drawn),.,7,3%,34%,-4%,10
O=C(CC(=O)NC1CCCCC1)N/N=C/c1ccccc1[N+](=O)[O-],45µM*,6,4%,21%,2%,-2
CC(C)CCNC(=O)c1ccc2c(c1)NC(=O)C(CS(=O)(=O)Cc1cccc(Br)c1)N2 (stereo not drawn),13µM*,.,2%[57.1 µM],22%,?,.
COc1ccc(O)c(N)c1,7.9µM*,.,50µM*,.,.,.
C=CCNc1nc(NCCOC)c2sc(-c3ccccc3)cc2n1,.,-4,.,.,.,-2
CC1=C(C(=O)Nc2ccccc2C)C(c2ccccn2)n2ncnc2N1 (stereo not drawn),-1%[59 µM],.,0%,11%[57 µM],-18%,.
Cc1csc(N/N=C\c2cccnc2)n1,45µM*,.,.,9%,-14%[11.4 µM],2
COc1ccccc1CNC(=O)CCCn1c(=O)c2ccccc2n(Cc2ccccc2F)c1=O,1%[59 µM],.,-6%,24%,-12%,.
Cc1ccc(N2C(=O)[C@@H]3C(C(=O)CCN4C(=O)c5ccccc5C4=O)=NN[C@@H]3C2=O)cc1,?,-1,0%,33%,-7%,3
O=S(=O)(c1ccccc1)N1CCC2(CCN(Cc3nccs3)CC2)CC1,5%[12.7 µM],.,.,.,.,.
CSc1ccc(/C=N/N2CCN(C)CC2)cc1,-30%,-21,?,-10%,?,-7
CCOC(=O)c1sc(N(Cc2ccccc2)C(=O)COC(=O)c2ccccc2O)nc1C,?,5,-1%,29%,-6%,2
Cc1ccc(-c2ccc(C(=O)O)o2)cc1Cl,.,5,-15%,4%,-13%,11
O=c1oc2ccccc2c(O)c1/C=N/c1ccccn1,-10%,7,9%,18%,-17%,3
CC(C)COC(=O)c1cc(-c2ccc(/C=N/n3cnnc3)o2)ccc1Cl,10µM*,-1,6%,7%,-33%,4
O=S(=O)(c1ccc2c(c1)OCCO2)N1CCN(S(=O)(=O)c2cccc3cccnc23)CC1,.,.,.,.,-13%,.
CCOC(=O)C1(CCOC)CCN(Cc2ccncc2)CC1,50µM*,4,-3%,29%,-13%,-1
CCOC(=O)c1cnc2c(ccc3ccccc32)c1NCCCN(C)C,-13%,2,0%,38%,2%,0
O=C(Cc1ccccc1)NCc1n[nH]c(=S)n1-c1ccc(Br)cc1,?,.,-18%,8%,?,0
